Measured values taken from PubChem BioAssay (EPA / NIEHS).
Records with an inconclusive call do not appear. Activity calls are given as the source filed them. How the source made its calls, unless noted: active means hit-call score of the fitted dose curve at least 0.9, where 1 is the maximum; inconclusive means response in the unintended direction; inactive means score below 0.9.

How the values were obtained:
[1] = read-out: ABC Transporter (ABCB11), ABCB11 (gene 8647); test: CLD_ABCB11_24hr: CellzDirect (CLD) Gene Expression Assay for ABC Transporter (ABCB11) at 24 hours (AID 2283674; active means hit-call score of the fitted dose curve at least 0.9, where 1 is the maximum; inactive means score below 0.9)
How it was run: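 Primary human hepatocytes were dosed daily for two days, with 0.2% DMSO vehicle. ABCB11 mRNA induction was measured at 24 hours by quantitative nuclease protection assay with chemiluminescence. Gain of signal was fitted relative to DMSO.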

[2] = read-out: Cytochrome P450 2B6 (Homo sapiens) (UniProt P20813); test: CLD_CYP2B6_6hr: CellzDirect (CLD) Gene Expression Assay for xenobiotic metabolism (CYP2B6) at 6 hours (AID 2283677);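 further: actives raise CYP2B6 transcript above DMSO baseline so AC50 marks an inducer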
How it was run: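 Primary human hepatocytes dosed with chemicals at multiple concentrations, vehicle 0.2% DMSO; CYP2B6 mRNA induction measured 6 h after dosing by quantitative nuclease protection assay with chemiluminescence, gain of signal fitted relative to DMSO.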

[3] = read-out: Cytochrome P450 2C19 (Homo sapiens) (UniProt P33261); test: CLD_CYP2C19_6hr: CellzDirect (CLD) Gene Expression Assay for xenobiotic metabolism (CYP2C19) at 6 hours (AID 2283678)
How it was run: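 Primary human hepatocytes from two donor preparations were dosed daily, with 0.2% DMSO as vehicle, and harvested 6 h after dosing. CYP2C19 mRNA induction was measured by qNPA chemiluminescence and fitted as gain of signal against DMSO.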

[4] = CCTE_Padilla_ZF_144hpf_TERATOSCORE: (Legacy) CCTE's 144 Hour Post-fertilization zebrafish Assay Teratoscore, Padilla Lab (AID 2283679; active means hit-call score of the fitted dose curve at least 0.9, where 1 is the maximum; inactive means score below 0.9;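 on AC50: zebrafish embryos with chorions exposed by immersion from 6-8 hpf to 5 dpf with daily renewal; teratogenicity score from eye scoring of death hatching and malformations at 144 hpf; higher score means more developmental defects relative to DMSO baseline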)
How it was run: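 Larvae scored by eye at 144 hpf for death, hatching and malformations after a day in clean Hanks'. Before that, daily-renewed exposure at 80 uM (0.4% DMSO, 26C) from roughly 6-8 hpf through 5 dpf, 4 embryos per chemical.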

[5] = read-out: Glyceraldehyde-3-phosphate dehydrogenase (Homo sapiens) (UniProt P04406); test: CLD_GAPDH_6hr: CellzDirect (CLD) Gene Expression Assay for Baseline Control (Glyceraldehyde 3-phosphate dehydrogenase) at 6 hours (AID 2283681);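 further: active means increased signal relative to DMSO vehicle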
How it was run: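 Primary human hepatocytes from two donor preparations, dosed at multiple concentrations with 0.2% DMSO vehicle; GAPDH mRNA measured 6 h after dosing by chemiluminescent quantitative nuclease protection assay (qNPA) on denatured lysates. Serves as background control; cytotoxicity annotated by morphology.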

[6] = read-out: ABC Transporter (ABCB1), ABCB1 (gene 5243); test: CLD_ABCB1_24hr: CellzDirect (CLD) Gene Expression Assay for ABC Transporter (ABCB1) at 24 hours (AID 2283684);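 on AC50: potency for increase in ABCB1 mRNA relative to DMSO vehicle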
How it was run: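 Primary human hepatocytes, two donor preparations, dosed daily with fresh solutions; vehicle 0.2% DMSO; harvested at 24 h. ABCB1 mRNA measured by quantitative nuclease protection assay (chemiluminescence); morphology-based cytotoxicity annotated.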

[7] = read-out: Cytochrome P450 2B6 (Homo sapiens) (UniProt P20813); test: CLD_CYP2B6_24hr: CellzDirect (CLD) Gene Expression Assay for xenobiotic metabolism (CYP2B6) at 24 hours (AID 2283686)
How it was run: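 Primary human hepatocytes dosed daily for two days with fresh solutions, harvested at 24 hours; mRNA induction quantified by qNPA chemiluminescence, gain of signal vs 0.2% DMSO vehicle. Cytotoxicity annotated from phase-contrast morphology.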

[8] = read-out: Cytochrome P450 2C19 (Homo sapiens) (UniProt P33261); test: CLD_CYP2C19_24hr: CellzDirect (CLD) Gene Expression Assay for xenobiotic metabolism (CYP2C19) at 24 hours (AID 2283687);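 further: activity means mRNA induction above DMSO vehicle baseline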
How it was run: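 Primary human hepatocytes (two donor preparations) dosed daily with fresh test chemical in 0.2% DMSO vehicle; CYP2C19 mRNA induction measured at 24 h by quantitative nuclease protection assay with chemiluminescence, fitted for gain of signal versus DMSO.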

[9] = read-out: Cytochrome P450 3A4 (Homo sapiens) (UniProt P08684); test: CLD_CYP3A4_24hr: CellzDirect (CLD) Gene Expression Assay for xenobiotic metabolism (CYP3A4) at 24 hours (AID 2283689)
How it was run: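 Primary human hepatocytes from two donors dosed daily with fresh compound for two days, 0.2% DMSO vehicle. CYP3A4 mRNA at 24 hr by qNPA chemiluminescence; gain-of-signal fit versus DMSO, cytotoxicity flagged by morphology.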

[10] = read-out: organic anion transporter (SLCO1B1), SLCO1B1 (gene 10599); test: CLD_SLCO1B1_24hr: CellzDirect (CLD) Gene Expression Assay for organic anion transporter (SLCO1B1) at 24 hours (AID 2283690)
How it was run: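 Primary human hepatocytes (two donor preparations) dosed daily for two days with chemicals at multiple concentrations, 0.2% DMSO vehicle. SLCO1B1 mRNA at 24 h measured by qNPA chemiluminescence; induction fitted relative to DMSO.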

[11] = read-out: sulfotransferase (SULT2A), SULT2A1 (gene 6822); test: CLD_SULT2A_24hr: CellzDirect (CLD) Gene Expression Assay for sulfotransferase (SULT2A) at 24 hours (AID 2283694)
How it was run: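 Primary human hepatocytes from two donor preparations were dosed daily with fresh solutions, vehicle 0.2% DMSO. At 24 h, lysates went to quantitative nuclease protection (qNPA) with S1 digestion and chemiluminescent readout. Cytotoxicity was annotated from phase-contrast morphology.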

[12] = CLD_ACTIN_6hr: CellzDirect (CLD) Gene Expression Assay for Baseline Control (Actin) at 6 hours (AID 2283676);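 further: active means increased actin mRNA relative to DMSO vehicle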
How it was run: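 Primary human hepatocytes dosed with fresh chemical solutions (vehicle 0.2% DMSO), harvested at 6 h. Actin mRNA quantified by quantitative nuclease protection assay with chemiluminescent read-out, as background control relative to DMSO.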

[13] = read-out: xenobiotic metabolism (CYP1A2), CYP1A2 (gene 1544); test: CLD_CYP1A2_24hr: CellzDirect (CLD) Gene Expression Assay for xenobiotic metabolism (CYP1A2) at 24 hours (AID 2283683)
How it was run: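 Primary human hepatocytes from two donor preparations dosed daily with multiple concentrations of chemical, 0.2% DMSO vehicle. CYP1A2 mRNA at 24 h quantified by qNPA chemiluminescence; gain of signal analyzed relative to DMSO. Cytotoxicity flagged by phase-contrast morphology.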

[14] = read-out: Broad substrate specificity ATP-binding cassette transporter ABCG2 (Homo sapiens) (UniProt Q9UNQ0); test: CLD_ABCG2_24hr: CellzDirect (CLD) Gene Expression Assay for ABC Transporter (ABCG2) at 24 hours (AID 2283685);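 on AC50: AC50 is for induction meaning signal gain over DMSO vehicle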
How it was run: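 Primary human hepatocytes were dosed daily with ToxCast chemicals at multiple concentrations (vehicle 0.2% DMSO). ABCG2 mRNA was measured at 24 h by qNPA chemiluminescence; induction was scored as gain of signal versus DMSO.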

[15] = read-out: Glyceraldehyde-3-phosphate dehydrogenase (Homo sapiens) (UniProt P04406); test: CLD_GAPDH_24hr: CellzDirect (CLD) Gene Expression Assay for Baseline Control (Glyceraldehyde 3-phosphate dehydrogenase) at 24 hours (AID 2283692)
How it was run: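 Primary human hepatocytes (two donor preparations) dosed daily for two days, 0.2% DMSO vehicle; GAPDH mRNA measured at 24 h by qNPA chemiluminescence as a background control, gain-of-signal fitted against DMSO.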

[16] = read-out: Cytochrome P450 3A4 (Homo sapiens) (UniProt P08684); test: CLD_CYP3A4_6hr: CellzDirect (CLD) Gene Expression Assay for xenobiotic metabolism (CYP3A4) at 6 hours (AID 2283680)
How it was run: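 Primary human hepatocytes (two donor preparations) dosed; CYP3A4 mRNA harvested at 6 h and quantified by qNPA chemiluminescence. Gain of signal fitted against 0.2% DMSO vehicle; cytotoxicity flagged by phase-contrast morphology.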

[17] = read-out: ABC Transporter (ABCB1), ABCB1 (gene 5243); test: CLD_ABCB1_48hr: CellzDirect (CLD) Gene Expression Assay for ABC Transporter (ABCB1) at 48 hours (AID 2283695)
How it was run: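 Primary human hepatocytes from two donor preparations dosed daily on two consecutive days with 0.2% DMSO vehicle. Harvest at 48 h. ABCB1 mRNA quantified by qNPA with chemiluminescence and fitted for gain of signal versus DMSO.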

[18] = read-out: alkyl and aryl transferase (GSTA2), GSTA2 (gene 2939); test: CLD_GSTA2_24hr: CellzDirect (CLD) Gene Expression Assay for alkyl and aryl transferase (GSTA2) at 24 hours (AID 2283693)
How it was run: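 Primary human hepatocytes (two donor preparations) dosed daily for two days with chemicals at multiple concentrations (vehicle 0.2% DMSO); GSTA2 mRNA at 24 h measured by qNPA chemiluminescence, gain-of-signal versus DMSO.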

[19] = read-out: HMG-CoA synthase (HMGCS2), HMGCS2 (gene 3158); test: CLD_HMGCS2_6hr: CellzDirect (CLD) Gene Expression Assay for HMG-CoA synthase (HMGCS2) at 6 hours (AID 2283682);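 further: actives raise HMGCS2 transcript above the 0.2% DMSO vehicle baseline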
How it was run: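 Primary human hepatocytes dosed daily with fresh chemical, 0.2% DMSO vehicle; HMGCS2 mRNA measured at 6 h by qNPA chemiluminescence. Gain of signal fitted against DMSO; cytotoxicity flagged from phase-contrast morphology.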

[20] = read-out: ABC Transporter (ABCB11), ABCB11 (gene 8647); test: CLD_ABCB11_6hr: CellzDirect (CLD) Gene Expression Assay for ABC Transporter (ABCB11) at 6 hours (AID 2283675);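 further: hits raise ABCB11 mRNA level so AC50 marks induction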
How it was run: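 Human primary hepatocytes (two donor preparations) given fresh chemical daily at multiple concentrations, vehicle 0.2% DMSO. ABCB11 mRNA induction measured 6 h after dosing by qNPA chemiluminescence versus DMSO; cytotoxicity annotated from morphology.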

Measured: AC50

Sequence of Cytochrome P450 2C19 (Homo sapiens) (P33261 whole entry, looked up): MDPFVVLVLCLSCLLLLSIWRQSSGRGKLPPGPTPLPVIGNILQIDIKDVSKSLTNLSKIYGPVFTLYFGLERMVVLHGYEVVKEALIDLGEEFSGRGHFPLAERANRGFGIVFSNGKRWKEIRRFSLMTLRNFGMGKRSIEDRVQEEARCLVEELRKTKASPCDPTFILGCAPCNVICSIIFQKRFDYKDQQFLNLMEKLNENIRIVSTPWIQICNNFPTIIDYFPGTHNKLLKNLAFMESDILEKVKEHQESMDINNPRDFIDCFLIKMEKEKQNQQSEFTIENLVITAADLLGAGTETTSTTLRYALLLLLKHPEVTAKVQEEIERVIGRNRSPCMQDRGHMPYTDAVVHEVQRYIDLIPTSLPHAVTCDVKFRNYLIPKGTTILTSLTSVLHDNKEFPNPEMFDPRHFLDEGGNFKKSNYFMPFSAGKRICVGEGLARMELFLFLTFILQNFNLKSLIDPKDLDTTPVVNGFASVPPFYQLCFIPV
Sequence of Cytochrome P450 3A4 (Homo sapiens) (P08684 whole entry, looked up): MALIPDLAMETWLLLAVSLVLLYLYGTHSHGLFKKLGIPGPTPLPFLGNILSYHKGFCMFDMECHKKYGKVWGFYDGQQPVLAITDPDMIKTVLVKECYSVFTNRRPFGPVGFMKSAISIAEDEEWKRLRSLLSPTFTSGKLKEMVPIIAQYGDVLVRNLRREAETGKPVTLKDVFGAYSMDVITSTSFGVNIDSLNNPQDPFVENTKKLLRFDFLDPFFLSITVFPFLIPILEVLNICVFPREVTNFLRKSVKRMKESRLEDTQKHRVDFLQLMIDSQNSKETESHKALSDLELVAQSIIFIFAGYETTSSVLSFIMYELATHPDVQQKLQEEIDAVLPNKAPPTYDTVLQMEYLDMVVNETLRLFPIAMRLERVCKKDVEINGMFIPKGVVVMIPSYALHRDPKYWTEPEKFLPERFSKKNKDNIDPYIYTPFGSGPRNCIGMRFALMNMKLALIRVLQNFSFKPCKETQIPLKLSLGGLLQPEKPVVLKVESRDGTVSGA
Sequence of Broad substrate specificity ATP-binding cassette transporter ABCG2 (Homo sapiens) (Q9UNQ0 whole entry, looked up): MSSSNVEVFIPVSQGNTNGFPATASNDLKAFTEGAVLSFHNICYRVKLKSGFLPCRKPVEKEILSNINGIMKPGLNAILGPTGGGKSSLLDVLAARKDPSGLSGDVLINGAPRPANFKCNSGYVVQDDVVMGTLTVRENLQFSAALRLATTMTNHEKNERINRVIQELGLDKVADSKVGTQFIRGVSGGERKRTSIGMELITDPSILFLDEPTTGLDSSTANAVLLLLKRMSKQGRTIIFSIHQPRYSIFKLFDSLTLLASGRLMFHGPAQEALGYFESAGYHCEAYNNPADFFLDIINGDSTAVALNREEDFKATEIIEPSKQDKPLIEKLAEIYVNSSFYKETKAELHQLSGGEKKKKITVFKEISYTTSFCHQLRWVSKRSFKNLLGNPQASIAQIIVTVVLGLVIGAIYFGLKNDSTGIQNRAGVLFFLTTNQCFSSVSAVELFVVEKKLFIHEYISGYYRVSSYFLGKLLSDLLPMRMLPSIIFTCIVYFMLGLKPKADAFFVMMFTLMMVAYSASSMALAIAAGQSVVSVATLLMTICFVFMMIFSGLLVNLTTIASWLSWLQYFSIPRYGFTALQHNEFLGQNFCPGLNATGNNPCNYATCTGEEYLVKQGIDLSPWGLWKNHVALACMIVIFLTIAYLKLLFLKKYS
Sequence of Glyceraldehyde-3-phosphate dehydrogenase (Homo sapiens) (P04406 whole entry, looked up): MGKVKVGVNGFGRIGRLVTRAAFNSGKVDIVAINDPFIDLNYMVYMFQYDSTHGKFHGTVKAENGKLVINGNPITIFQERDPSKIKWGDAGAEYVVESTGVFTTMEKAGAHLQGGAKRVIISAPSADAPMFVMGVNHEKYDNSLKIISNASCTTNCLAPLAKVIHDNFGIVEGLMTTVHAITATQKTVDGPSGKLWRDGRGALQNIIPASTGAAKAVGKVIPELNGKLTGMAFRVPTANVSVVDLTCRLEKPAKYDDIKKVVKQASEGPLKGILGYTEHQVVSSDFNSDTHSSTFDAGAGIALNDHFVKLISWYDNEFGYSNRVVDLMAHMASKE

CC1(C(=O)Nc2ccc(O)c(Cl)c2Cl)CCCCC1
inactive: [1] | [2] | [3] | [5] | [6] | [7] | [8] | [9] | [10] | [11]
active: [4] 10.1 µM

CN(C)NC(=O)CCC(=O)O
not listed: [3] | [11] | [16] | [17] | [18] | [19] | [20]
inactive: all other assays above

CON=C(C(=O)OC)c1ccccc1CON=C(C)c1cccc(C(F)(F)F)c1
active: [2] 10.2 µM | [4] 0.208 µM | [7] 20 µM | [9] 15.6 µM
inactive: [1] | [3] | [13] | [6] | [14] | [8] | [11]

CCOP(=S)(Oc1cnc(C(C)(C)C)nc1)OC(C)C (stereo not given)
inactive: [1] | [12] | [5] | [6] | [14] | [8] | [11]
active: [2] 0.47 µM | [4] 16.8 µM | [13] 6.43 µM | [7] 2.05 µM | [9] 0.464 µM

CCNc1nc(Cl)nc(NC(C)(C)C#N)n1
active: [2] 3.62 µM | [7] 3.69 µM | [9] 4.74 µM
inactive: [3] | [4] | [16] | [13] | [6] | [8] | [10] | [11]

CC(C)N(C(=O)SCC(Cl)=C(Cl)Cl)C(C)C
active: [2] 5.4 µM | [4] 32.7 µM | [6] 35.3 µM | [7] 20 µM | [9] 20 µM
inactive: [12] | [3] | [13] | [14] | [8] | [15] | [17]

O=[N+]([O-])c1cc(C(F)(F)F)c(Cl)c([N+](=O)[O-])c1Nc1ncc(C(F)(F)F)cc1Cl
inactive: [2] | [3] | [5] | [7] | [9]
active: [4] 0.994 µM | [13] 0.508 µM

CSC1=N[C@@](C)(c2ccccc2)C(=O)N1Nc1ccccc1
inactive: [12] | [5] | [6] | [14] | [7] | [9] | [10] | [11]
active: [2] 1.88 µM | [4] 3.03 µM | [13] 3.97 µM

FC(F)C(F)(F)OCC(Cn1cncn1)c1ccc(Cl)cc1Cl (stereo not given)
inactive: [6] | [14] | [18] | [11]
active: [2] 1.12 µM | [4] 57.8 µM | [13] 1.46 µM | [7] 0.275 µM | [9] 0.949 µM

Nc1nc(N)nc(NC2CC2)n1
not listed: [1] | [8] | [16] | [17] | [18] | [19] | [20]
inactive: all other assays above

Cc1cc(C2CC2)nc(Nc2ccccc2)n1
inactive: [12]
active: [2] 1.58 µM | [4] 15.3 µM | [13] 4.15 µM | [7] 3.97 µM

CCCOCC(=Nc1ccc(Cl)cc1C(F)(F)F)n1ccnc1
inactive: [12] | [5] | [7] | [15]
active: [2] 1.15 µM | [4] 2.07 µM | [13] 1.89 µM | [6] 32 µM | [14] 20 µM | [9] 1.9 µM

CCOC(=O)COc1cc(-c2nn(C)c(OC(F)F)c2Cl)c(F)cc1Cl
active: [2] 2.63 µM | [4] 0.201 µM | [7] 20 µM | [9] 20 µM
inactive: [5] | [13] | [6] | [8] | [10] | [11] | [17]

CSc1nc(NC(C)C)nc(NC(C)C)n1
inactive: [3] | [5] | [6] | [8] | [11]
active: [2] 4.01 µM | [4] 132 µM | [13] 2.63 µM | [7] 2.99 µM | [9] 3.97 µM

CCOP(=S)(OCC)Oc1cc(C)nc(C(C)C)n1
active: [2] 1.96 µM | [4] 62.7 µM | [13] 7.6 µM | [7] 0.747 µM
inactive: [12] | [5] | [19] | [6] | [8] | [11]

O=c1ccc(=O)[nH][nH]1
inactive: [20] | [3] | [4] | [5] | [13] | [6] | [14] | [8] | [10] | [15]

CCOP(=O)(NC(C)C)Oc1ccc(SC)c(C)c1 (stereo not given)
inactive: [8] | [15] | [18] | [11] | [17]
active: [2] 3.13 µM | [4] 50.3 µM | [13] 6.73 µM | [7] 6.17 µM

COc1ccc(C(=CC(=O)N2CCOCC2)c2ccc(Cl)cc2)cc1OC
inactive: [12] | [6] | [14] | [8] | [10] | [15] | [11]
active: [2] 4.1 µM | [4] 23.6 µM | [16] 2.29 µM | [7] 3.59 µM | [9] 2.09 µM

CCc1cnc(C2=NC(C)(C(C)C)C(=O)N2)c(C(=O)O)c1 (stereo not given)
not listed: [1] | [2] | [11] | [14] | [16] | [19] | [20]
inactive: all other assays above
